Results reported in PubChem BioAssay (NCI).
Values joined by “and” are separate entries in the source; they are usually repeats but may differ in a detail not shown here. Equal values may be shown once. This is part of a sample that, as a whole, favours compounds with a hit. Of some 83,000 tested, about 20% had one in any assay.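 Growth was measured after 48 h exposure to one concentration of compound in 96-well plates. Values under 10 count as active.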 Active and inactive are the calls of the source.

tested on: OVCAR-8 ovarian; assay: NCI-60 one-dose screen, 48 h (100 = growth as untreated, 0 = no growth, -100 = all killed); conditions: 10 µM
Procedure: Growth inhibition of the OVCAR-8 human tumor cell line is measured as a screen for anti-cancer activity. Cells are grown in 96 well plates and exposed to the test compound for 48 hours. Compounds are tested at a single concentration, which is 10^-5 M for most compounds. The reported endpoint is percent growth (GI% or GIPRCNT), where numbers from 0 - 100% represent growth inhibition, and numbers from -100% - 0 represent cell death. For example, a value of 40 represents 60% growth inhibition. A value of 0 means no net growth occurred over the course of the experiment. A value of -40 indicates 40% of cells at the beginning of the experiment died by the end of the experiment. A value of -100 means all cells are dead at the end of the experiment.
NCI-60 Human Tumor Cell Lines Screen was performed using the standard one-dose NCI protocol, which is described in more detail at https://dtp.cancer.gov/discovery_development/nci-60/default.htm.
Compounds with GIPRCNT values below 10 were considered active. Activity score was based on GIPRCNT using the following formula: […]
Score is 0 for GIPRCNT values of 100 or above, 50 for GIPRCNT values of 0, and 100 for GIPRCNT values of -100.

| Structure (SMILES) | growth |
| --- | --- |
| CC#C[C@]1(O)CC[C@H]2[C@@H]3CCC4=CC(=O)CCC4=C3[C@@H](c3ccc4c(c3)OCO4)C[C@@]21C | 81.6% (inactive) |
| COc1ccc(Cl)cc1C(=O)NCCc1ccc(S(=O)(=O)NC(=O)NC2CCCCC2)cc1 | 99.8% (inactive) and 100% (inactive) |

same assay, conditions: 10 µM unless noted

| Structure (SMILES) | growth |
| --- | --- |
| O=C1CCN(Cc2ccccc2)C(=S)N1 | 106% (inactive) and 107% (inactive) |
| Cc1ccc(-c2noc(CC(=O)c3ccc([N+](=O)[O-])cc3)n2)cc1 | 100% (inactive) |
| CC(/C=N/N1C(=O)c2ccccc2C1=O)c1ccccc1 (stereo not given) | 101% (inactive) |
| O=C(O)C1(C(=O)O)CCC1.[NH2-].[NH2-].[Pt+2] | 102% (inactive) |
| Cn1cc(-c2cc3c(Nc4ccc(CC(=O)Nc5cc(C(C)(C)C)on5)cc4)ncnc3[nH]2)cn1 | 4.54% (active) and 2.06% (active) |
| Cn1c(SSc2ccc(-c3cccnc3)n2C)ccc1-c1cccnc1 | 97.4% (inactive) and 103% (inactive) |
| OC(CSc1ccccc1)CN1CCN(c2cccc(Cl)c2)CC1 (stereo not given) | 98.9% (inactive) and 101% (inactive) |
| CNC(=O)c1cccnc1 | 100% (inactive) |
| CCCCCn1sc(=O)n(Cc2ccc(CNC(=O)C(C)c3ccc(CC(C)C)cc3)cc2)c1=O (stereo not given) | 92.5% (inactive) and -15% (active) |
| CC(=O)Nc1ccc2cc3ccc(NC(C)=O)cc3nc2c1 | 88.7% (inactive) and 85.6% (inactive) |
| CCCCCCCCCCCCCCCc1cc(O)ccc1N | 87.8% (inactive) and 87.1% (inactive) |
| Cn1c(=O)c2[nH]c(CCCCCCCCc3nc4ccccc4[nH]3)nc2n(C)c1=O | 58.9% (inactive) and 69.2% (inactive) |
| CCN(CC)CCOc1ccc2c(c1)C(=O)c1cc(OCCN(CC)CC)ccc1-2 | 46.5% (inactive) and 59.3% (inactive) |
| Nc1ccc(N=Nc2ccc(S(=O)(=O)O)cc2)cc1S(=O)(=O)O | 96.5% (inactive) and 79.6% (inactive) |
| c1ccc(N(c2ccccc2)c2ccccc2)cc1 | 97.5% (inactive) |
| O=C(N/N=C/c1ccc2c(c1)OCO2)c1ccncc1 | 100% (inactive) and 109% (inactive) |
| Cc1cc(O)c2c(c1)C(=O)c1cc(O)cc(O)c1C2=O | 92.7% (inactive) |
| O=C(Nc1cccc(Cl)c1)c1cc2ccccc2cc1O | 11.2% (inactive) and 8.75% (active) |

| Structure (SMILES) | growth |
| --- | --- |
| O=C1OC(Oc2ccc(Br)cc2)(c2ccccc2)c2ccccc21 (stereo not given) | 93.9% (inactive) and 93% (inactive) |
| COC(=O)/C=C/c1cc(O)c2c(c1)C(C(=O)OC)C(c1ccc(O)c(O)c1)O2 (stereo not given) | 13.3% (inactive) and 14.7% (inactive) |
| CC(=O)c1ccc2c(c1)N(CCCN1CCN(CCO)CC1)c1ccccc1S2 | 82.5% (inactive) and 72.9% (inactive) |
| Nc1ccn(C2OC(CO)C(O)C2O)c(=O)n1 (stereo not given) | 40.1% (inactive) and 97.2% (inactive) and 101% (inactive) |
| Cc1cc(N=Nc2ccc(C)c(N=Nc3cc(C)c(N)cc3N)c2)c(N)cc1N | 98.9% (inactive) and 102% (inactive) |
| O=C(CCc1ccc(O)cc1)N/N=C/c1cc(Br)ccc1O | 56.2% (inactive) |
| CCCCCCCCCCCCCCCCOc1ccc(C)cc1 | 106% (inactive) |
| Oc1ccccc1/C=N\NC(=S)N/N=C/c1ccccc1O | 35.6% (inactive) and 23.4% (inactive) |
| CNC(=O)c1cccc(-c2ccc3c(N4CCOC[C@@H]4C)nc(N4CCOC[C@@H]4C)nc3n2)c1 | -4.37% (active) and -7.81% (active) |
| CC(C)Cc1ccc(C(C)C(=O)NCc2ccc(Cn3c(=O)sn(CCCI)c3=O)cc2)cc1 (stereo not given) | 96.3% (inactive) and -30.2% (active) |
| COc1ccc(NC(=S)Nc2ccccn2)cc1 | 96.5% (inactive) |
| COc1cc(NS(C)(=O)=O)ccc1Nc1c2ccccc2nc2c(C)cccc12 | 0.169% (active) and 1.18% (active) |
| N=C1N=C(N)CS1 | 99.9% (inactive) |
| O=C(Cc1cccc2ccccc12)N/N=C/c1ccc2c(c1)CCC2 | 72.3% (inactive) |
| CNC(=O)c1cc(Oc2ccc(NC(=O)Nc3ccc(Cl)c(C(F)(F)F)c3)cc2)ccn1 | 5.3% (active) and -16.5% (active) |
| CCCCCN(CCCCC)CC(O)c1cc2c(c3ccccc13)CCCC2 (stereo not given) | 88.6% (inactive) and 94.3% (inactive) |
| O=C1c2ccccc2C(=O)c2c(NCCNCCO)ccc(NCCNCCO)c21 | 0.849% (active) and 17.5% (inactive) |
| N#CCCOc1ccccc1 | 98.9% (inactive) |

same assay, conditions: 100 µM

| Structure (SMILES) | growth |
| --- | --- |
| CC#C[C@]1(O)CC[C@H]2[C@@H]3CCC4=CC(=O)CCC4=C3[C@@H](c3ccc4c(c3)OCO4)C[C@@]21C | -13.6% (active) |
| COc1ccc(Cl)cc1C(=O)NCCc1ccc(S(=O)(=O)NC(=O)NC2CCCCC2)cc1 | 67.3% (inactive) |
